HTR1E antagonist – 5-HT1E (human) receptor antagonism; inhibition, % at 6 µM; P28566; CHO 5-HT1E Ga15 NFAT-bla reporter, FRET, antagonist; 65,000 tested, 0.99% active; AID 571;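 active means inhibition above a set limit, the mean inhibition across every tested compound plus 3 SD, cut at about 29% in these data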;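 further: signal is the 460 over 535 nm emission ratio of beta-lactamase substrate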
5HT1a antag – blocks the human serotonin 5-HT1a receptor | P08908 | CHO 5-HT1a Ga15 NFAT-bla reporter, antagonist mode | inhibition, % at 10 µM | 62,000 tested, 0.68% active | AID 612;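 active means inhibition above the mean of all tested compounds plus 3 SD, cut at about 43% in these data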;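 further: receptor stimulated by 5-CT agonist at 100 nM near EC80; beta-lactamase reporter measured by ratiometric fluorescence of a cleavable substrate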
Target sequence (P08908 whole entry, looked up): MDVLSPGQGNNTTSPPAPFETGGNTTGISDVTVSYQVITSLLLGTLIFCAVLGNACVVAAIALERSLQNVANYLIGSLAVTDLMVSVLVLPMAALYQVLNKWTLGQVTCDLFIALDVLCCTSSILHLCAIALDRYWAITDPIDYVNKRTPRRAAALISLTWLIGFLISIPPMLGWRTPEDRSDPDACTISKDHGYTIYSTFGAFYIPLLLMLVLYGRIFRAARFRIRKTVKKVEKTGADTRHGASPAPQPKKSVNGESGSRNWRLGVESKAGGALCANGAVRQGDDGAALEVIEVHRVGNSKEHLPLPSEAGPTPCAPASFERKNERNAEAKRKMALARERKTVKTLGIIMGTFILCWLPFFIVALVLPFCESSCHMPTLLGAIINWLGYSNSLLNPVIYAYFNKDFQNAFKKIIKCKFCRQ
5HT1E ag – activates the human 5-HT1E serotonin receptor | P28566 | activation, % at 6 µM | 65,000 tested, 0.69% active | CHO 5-HT1E Ga15 NFAT-bla reporter, FRET; 0% DMSO wells, 100% control agonist wells;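 active means activation above a set limit, the screen-wide mean activation plus 3 SD, cut at about 8.5% in these data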
Her2 expr inh – inhibitors of human Her2 kinase expression; P04626; SKBR-3 HER2 protein level, AlphaScreen, 18-24 h; hits give low values; HER2 level % of control, % at 10 µM; 65,000 tested, 0.69% active;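 active means HER2 level under 5% of the carrier-only control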;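 further: lower value means stronger loss of Her2 protein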
5HT1a ag – activates the human 5-HT1a serotonin receptor | P08908 | CHO 5-HT1a Ga15 NFAT-bla reporter, FRET ratio; 0% basal, 100% maximal reference agonist | activation, % at 10 µM | 65,000 tested, 0.56% active;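 active means activation above the screen-wide mean activation plus 3 SD, cut at about 19% in these data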
A number is an active result; n = inactive; x = no result shown. An excerpt weighted towards active compounds, which were near 3% of everything screened.

SMILES	HTR1E antagonist	5HT1a antag	5HT1E ag	Her2 expr inh	5HT1a ag
Nc1nc(-c2ccccc2)nc(-c2ccccc2O)n1	n	51	n	n	n
O=C(Nc1nnc(-c2ccccc2)o1)c1nc2ccccc2s1	n	n	n	n	n
CCCCN(C)CCNC(=O)Cn1ncc2c(=O)oc3ccc(C)cc3c21	n	n	10	n	n
O=C(c1cnc2sccn2c1=O)N(Cc1ccccc1)c1ccccn1	n	n	n	n	27
Cc1cc(C)nc(SCC(=O)Nn2cnnc2)n1	n	n	n	n	n
Cc1ncc(CO)c2c1OC(C)(C)OC2	n	n	n	n	27
CCN(CC)S(=O)(=O)c1ccc(/C(O)=C(\C#N)c2nc3ccccc3n2C)cc1	39	n	n	n	n
O=C(CCN1CCN(c2ccccn2)CC1)Nc1ccc(F)cc1	n	n	n	n	29
CCOC(=O)NC(=O)COC(=O)Cc1cc(OC)c(OC)c(OC)c1	n	n	n	n	n
Brc1ccc(C2=Nn3c(nnc3-c3n[nH]c4c3CCC4)SC2)cc1	57	n	n	n	n
O=C(Nc1cccc2cccnc12)c1cccnc1	n	n	n	n	39
COc1ccccc1C(=O)Nc1ccc(C(=O)O)cc1	n	n	n	n	74
CC1(C)CC(=O)C(C=Nc2ccc3c(c2)OCO3)=C(O)C1	31	n	n	n	n
CCOc1ccc(NC(=O)CCN2CCN(c3ccccc3)CC2)cc1	n	68	n	n	n
CCN(Cc1ccccc1)C(c1cccc(C#N)c1)c1nnnn1C(C)(C)C (configuration not stated)	n	44	n	n	n
Cc1c(C(=O)NCc2cccnc2)oc2ccccc12	33	n	n	n	n
CC1(C)CC(=O)C(C=NCc2ccc3c(c2)OCO3)=C(O)C1	n	n	n	n	n
O=C(O)CC1C(=O)NCCN1Cc1ccc(F)c(F)c1 (configuration not stated)	n	n	22	n	n
CN1CCCC(OC(=O)c2cc(Cl)ccc2Cl)C1 (configuration not stated)	n	n	13	n	n
CCC(=O)Nc1ccc(NC(=O)c2cc3ccccc3o2)cc1	n	n	n	n	n
COc1ccc(OCC(=O)NCc2cccnc2)cc1	n	n	n	-14	n
COc1ccc(N2C(=O)CC(NCc3ccncc3)C2=O)cc1 (configuration not stated)	77	n	n	n	n
O=C1CC(N2CCN(c3cccc(C(F)(F)F)c3)CC2)C(=O)N1c1ccccc1 (configuration not stated)	n	n	n	n	n
Cc1cnc(C(=O)Nc2cccc3cccnc23)cn1	n	n	n	n	n
O=C(NCc1ccccn1)c1cn(CCc2ccccc2)nn1	n	n	n	n	n
SMILES	HTR1E antagonist	5HT1a antag	5HT1E ag	Her2 expr inh	5HT1a ag
Nc1nc(-c2ccccc2)cc(-c2ccccc2O)n1	n	57	n	n	n
O=C(CN1C(=O)CC(c2ccccc2)=Nc2ccccc21)NCc1ccco1	31	n	n	n	n
NC1=NC(c2ccc(Cl)cc2)n2c(nc3ccccc32)N1 (configuration not stated)	n	n	n	n	n
Cc1onc(-c2ccccc2Cl)c1C(=O)Nc1cccnc1	n	n	n	n	n
COc1ccc(-c2noc(CSc3nc(N)c(-c4ccccc4)c(=O)[nH]3)n2)cc1	n	n	n	n	n
N#Cc1cccc(C(c2nnnn2CCc2ccccc2)N2CCN(C3CCCCC3)CC2)c1 (configuration not stated)	n	n	n	n	n
O=C(CN(CCc1ccccc1)C(=O)CN1C(=O)COc2ccccc21)NCc1ccco1	n	n	n	n	n
CCOC(=O)N1CCC(N2C(=O)c3ccc(C(=O)NC4CCCCCC4)cc3C2=O)CC1	n	n	n	n	n
CCN(CC)CCCNC(=O)Cn1ncc2c(=O)oc3ccc(C)cc3c21	n	n	n	n	n
C=CCn1c2ccccc2c2nnc(SCC(=O)NC(C(=O)OC)C(C)C)nc21 (configuration not stated)	n	n	n	n	n
CC(=O)Nc1cccc(NC(=O)c2c(-c3ccccc3Cl)noc2C)c1	n	n	n	-19	n
O=c1c2ccccc2nc2n1CC/C2=C/N1CCN(c2cccc(C(F)(F)F)c2)CC1	n	n	39	n	n
CCOC(=O)CSc1nc(N2CCOCC2)c2c(c1C#N)CC(C)(C)N(C)C2	n	x	n	n	n
CCOc1ccc(NC(=O)c2ccccc2OC)cc1	n	n	n	n	n
CCCCCOC(=O)c1ccc(NC(=O)c2ccco2)cc1	n	n	n	n	n
CN(C)S(=O)(=O)c1ccc(NC(=O)c2cc3ccccc3o2)cc1	n	n	n	n	21
CC1(C)CC(=O)C(C=Nc2cccnc2)=C(O)C1	33	n	n	n	n

Source: PubChem BioAssay
